Most compounds without a hit are left out; they make up all but 4.1% or so of the library.
AMA1 RON2 block – qHTS for Inhibitors of AMA1-RON; Towards Development of Antimalarial Drug Lead: Primary Screen; Plasmodium falciparum AMA1 (3D7) - RON2 peptide interaction; AlphaScreen AMA1-biotinylated RON2 peptide binding; Potency, µM (top dose mostly 58.2 µM), for the others: at the top dose activity change, negative = inhibition, hits mostly inhibitors; hit rate 0.2% among 360,000; AID 720542, 2013;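 also: 0% = vehicle wells and -100% = peptide control; nearly all actives have a fitted effect of over 45% in size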
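AMA1 (3D7) with his tag at 25 nM final met compounds first, then biotinylated RON2 peptide at 25 nM; detection used donor plus acceptor beads, 10 µg/mL apiece, read by AlphaScreen after 30 min at room temperature.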
AmpC detergent – qHTS Inhibitors of AmpC Beta-Lactamase (assay with detergent); AmpC hydrolysis of nitrocefin, absorbance 480 nm, 0.01% Triton; Potency, µM (top dose mostly 114 µM), inactives show top-dose activity change, negative = inhibition, usual class: inhibitors; P00811; hit rate 0.041% among 370,000;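 also: 0% = no-compound wells and -100% = no-enzyme wells; nearly all actives have a fitted effect of over 25% in size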
Target sequence (P00811 whole entry, looked up): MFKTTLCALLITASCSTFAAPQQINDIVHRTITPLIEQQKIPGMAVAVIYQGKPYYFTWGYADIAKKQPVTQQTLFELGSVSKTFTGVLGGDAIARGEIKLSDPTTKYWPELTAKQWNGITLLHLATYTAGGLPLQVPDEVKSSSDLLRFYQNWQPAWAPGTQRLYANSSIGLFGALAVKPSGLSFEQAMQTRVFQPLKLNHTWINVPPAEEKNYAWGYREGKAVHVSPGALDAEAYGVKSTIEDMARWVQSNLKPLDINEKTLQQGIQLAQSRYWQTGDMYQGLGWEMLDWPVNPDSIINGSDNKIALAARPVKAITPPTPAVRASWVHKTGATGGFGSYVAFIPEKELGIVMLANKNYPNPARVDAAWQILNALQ
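AmpC (5.3 nM in the dispensed reagent) in 20 mM phosphate pH 7.0 with 0.01% (detergent screen) or 0.0001% Triton X-100 was preincubated with compounds for 15 min at room temperature. Nitrocefin was then added from an 800 uM solution, and hydrolysis was followed at 480 nm.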
FMDV antiviral – High Throughput Screening for Foot and Mouth Disease Virus Antivirals | FMDV antiviral cell-based qHTS | Potency, µM (top dose mostly 57.9 µM), inactives show top-dose activity change, negative = inhibition, usual class: inhibitors | hit rate 1.2% among 410,000 | AID 1159524, 2015; calls by dose curve; tested in HEK293T cells; also: read-out not given here; nearly all actives have a fitted effect of over 45% in size
Sm TGR inh – qHTS Assay for the Inhibitors of Schistosoma Mansoni Peroxiredoxins | Potency, µM (highest dose often 114 µM), for inactives: at the top dose activity change, negative = inhibition, most hits filed as inhibitors | purified TGR, DTNB reduction, TNB absorbance 405 nm | hit rate 3% among 360,000 | Schistosoma mansoni thioredoxin glutathione reductase (TGR), Q962Y6; also: nearly all actives have a fitted effect of over 60% in size
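First, TGR (20 nM dispensed) and NADPH were mixed with compound. Second, a 15 min room-temperature incubation followed. Third, further NADPH and then DTNB were added to start the reaction. Finally, TNB absorbance was monitored kinetically.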
AmpC no deterg – qHTS Inhibitors of AmpC Beta-Lactamase (assay without detergent) | P00811 | AID 485341, 2010 | AmpC nitrocefin hydrolysis, absorbance 480 nm, 0.0001% Triton | hit rate 0.52% among 330,000 | Potency, µM (series often up to 57.1 µM), without a hit: at the top dose activity change, negative = inhibition, usual class: inhibitors;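 also: plate controls were no compound for no effect and no enzyme for full effect; nearly all actives have a fitted effect of over 20% in size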
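AmpC (5.3 nM in the dispensed reagent) in 20 mM phosphate pH 7.0 with 0.01% (detergent screen) or 0.0001% Triton X-100 was preincubated with compounds for 15 min at room temperature. Nitrocefin was then added from an 800 uM solution, and hydrolysis was followed at 480 nm.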
An asterisk follows results filed as active; ? = inconclusive; / = no result shown; [ ] = dose if it differs, or a comment. Unless noted, calls follow the shape of the dose curve; as a rule, active = well fitted curve in the direction sought with a large enough effect; inconclusive = small, poorly fitted or top-dose-only effect, or another doubt; inactive = no such curve, though single readings can be large; an effect the other way counts as inactive or inconclusive. Unless noted, % is scaled to controls: 0 for no effect and ±100 for the full control effect; potency is read from the fitted curve at half-maximal effect.

SMILES	AMA1 RON2 block	AmpC detergent	FMDV antiviral	Sm TGR inh	AmpC no deterg
CCOc1ccc(CC(=O)NNC(=O)/C=C/C(=O)O)cc1	70%	5%	-4%	18µM*	-21%
CCN(CCO)C(=O)c1cnn(-c2ncc3c(n2)-c2ccccc2CCC3)c1C1CC1	/	/	38%	/	/
COC1=CC(=O)c2c(ccc3ncnc(N)c23)C1=O	11%	/	2.5µM*	/	/
COc1ccccc1NC(=S)N(CCc1c(C)[nH]c2ccccc12)Cc1cccs1	-5%	?	-15%	-15%	40µM*
COc1ccccc1C(OC(=O)c1cccs1)C(=O)NCc1ccco1 (stereo not given)	-3%	-8%	-30%	13µM*	-24%
Cn1c(OCc2ccco2)nc2c1c(=O)n(Cc1ccc(Cl)c(Cl)c1)c(=O)n2C	-12%	?	-21%	22µM*	20%
COc1cccc(CN2CCC3(CC2)c2ccccc2[C@@H](NC(=O)c2ccccc2)[C@@H]3O)c1O	/	/	-1%	/	/
COc1cc(C2OCC3C(c4ccc(OC5OC(CO)C(O)C(O)C5O)c(OC)c4)OCC23)ccc1O (stereo not given)	-13%	-5%	-21%	35µM*	-11%
CCCc1[nH]nc2c1C(c1ccccc1OC)C(C#N)=C(N)O2 (stereo not given)	4%	-7%	28µM*	?	-29%
CCc1ccc(C2=NN(CCC(=O)NCCc3ccccc3)C(=O)CC2)cc1	/	3%	-12%	-2%	/
CC(C)N1C(=O)/C(=C\c2nc3ccccc3c(=O)[nH]2)c2ccccc21	?	-10%	40µM*	2%	99%
Cc1ccc(SCC(=O)Nc2ccc(O)c(-c3nc4cc(C)ccc4o3)c2)cc1	/	23%	27%	3%	/
C#CCOCCOCCOCCNc1nc(N2CCN(C(=O)CCCCCCCCCCNC(=O)[C@H]([C@@H](C)CC)n3cc(CCCCN=C(N)N)nn3)CC2)nc(N2CCN(C(=O)CCCCCCCCCCNC(=O)[C@H](CCCCN)n3cc(C)nn3)CC2)n1	?	9%	35µM*	40µM*	315%
CCOC(=O)c1c(C)n(C)c2ccc(O)c(CN3CCC(C)CC3)c12	-5%	-13%	-23%	-26%	-7%
N/C(CS(=O)(=O)c1ccccn1)=N\OC(=O)c1ccccc1Cl	10%	8%	9%	40µM*	-11%
O=C(Oc1ccccc1)N1CCC[C@@]2(CCN(c3ccccc3)C2)C1	/	/	-25%	/	/
Cc1cc(OCC(=O)NCC2(N3CCN(C)CC3)CCCCC2)cc(C)c1Cl	/	20%	-4%	5%	/
COc1cccc(OC)c1OCC(=O)Nc1ccc(S(=O)(=O)N2CCCC2)cc1	-8%	/	25µM*	/	-12%
CCC(/C=C/C(C)C1CCC2C3CCC4=CC(=O)CC[C@@]4(C)C3CC[C@@]12C)C(C)C (stereo not given in full)	/	/	2%	/	/
O=C1CC(N2CCSCC2)C(=O)N1c1cccc(Cl)c1 (stereo not given)	0%	4%	-19%	28µM*	-8%
O=S(=O)(NCCc1csc2nc(-c3ccc(F)cc3)nn12)c1ccc2c(c1)OCCO2	/	-1%	8%	6%	/
COC(=O)c1ccc(COC(=O)c2ccc(CS(=O)(=O)c3ccc(C)cc3)cc2)cc1	-13%	-4%	5%	6%	-31%
CC1CCc2nn(CC(=O)NCCC3=CCCCC3)cc2C1 (stereo not given)	5%	?	-4%	-8%	0.56µM*
O=C(CCCn1c(=O)c2ccccc2n(CC(=O)Nc2cccc(C(F)(F)F)c2)c1=O)NCc1ccc2c(c1)OCO2	/	-2%	5%	1%	/
O=C(NC(=S)NCCN1CCOCC1)c1ccc(F)cc1	11%	3%	21%	5%	-8%
Cc1cccc(S(=O)(=O)N2CN(Cc3ccco3)c3nc4ccccc4nc32)c1	13%	-11%	17%	18µM*	-56%
Cc1cc(NC(=O)CCc2ccc(-c3ccccc3)o2)no1	-1%	3%	-2%	-68%	-40%

Screens as filed in PubChem.
